Measurements from PubChem BioAssay (Tox21).
Values joined by “and” are separate entries in the source; they are usually repeats but may differ in a detail not shown here. Equal entries are not always repeated. Results filed as inconclusive are left out. Where a call stands in place of a potency, no number is given. Some compounds were tested as several samples or in several runs, with calls that do not always agree. Active and inactive are the calls of the source. Unless noted, the call rests on the fitted dose curve; in most records, active means well fitted curve in the direction sought with a large enough effect in the repeat runs; inconclusive means weak or mixed curves; inactive means no such curve, though single readings can be large; an effect the other way counts as inactive or inconclusive.

Key:
[1] = qHTS assay to identify small molecule agonists of the sonic hedgehog signaling (Shh) pathway (AID 1259368; calls by dose curve;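 further: NIH/3T3-derived 3T3Gli1-Luc cells carrying a stable Gli1-driven firefly luciferase reporter; series mostly up to about 92 µM; nearly all actives have a fitted effect of over 15% in size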)
Procedure, shortened: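 Cells of a mouse NIH/3T3 clone stably expressing luciferase under the Gli1 transcriptional response element are exposed to test chemicals for 24 hr at 37 C. Pathway activation is detected as a rise in luminescence.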

[2] = qHTS assay to identify small molecule antagonists of the sonic hedgehog signaling (Shh) pathway (AID 1259369; calls by dose curve; further: nearly all actives have a fitted effect of over 45% in size; further: potency means the concentration at half of the fitted maximal effect)
Procedure, shortened: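 Cells are plated and held 4hr at 37 C, compounds (DMSO) are pinned in, conditioned medium is added to stimulate the pathway, and after 24hr luciferase reagent is added for 30min before luminescence is read.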

[3] = qHTS assay to identify small molecule agonists of the androgen receptor (AR) signaling pathway in the presence of an antagonist - cell viability counter screen (AID 1259379);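 further: MDA-kb2 human breast cancer cells carrying an MMTV luciferase reporter; series mostly up to about 92 µM; nearly all actives have a fitted effect of over 25% in size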
Procedure, shortened: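 Cytotoxicity is assessed by CellTiter-Fluor in MDA-kb2 cells carrying an MMTV-driven luciferase reporter. Cells receive 3.0uM nilutamide plus compounds at 15 concentrations and incubate 16 hr at 37C without CO2 before fluorescence reading.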

[4] = qHTS assay to identify small molecule agonists of the estrogen receptor beta (ER-beta) signaling pathway - cell viability counter screen (AID 1259380); further: nearly all actives have a fitted effect of over 30% in size; further: potency means the concentration at half of the fitted maximal effect
Procedure, shortened: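 Cytotoxicity is measured in parallel with the reporter screen: after 16 hr compound exposure at 37C and a 2 hr LiveBLAzer step, CellTiter-Glo is added to the same ER-beta-UAS-bla HEK293T wells and luminescence read after 30 min.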

[5] = target: Androgen receptor (Homo sapiens) (UniProt P10275); assay: qHTS assay to identify small molecule agonists of the androgen receptor (AR) signaling pathway in the presence of an antagonist (AID 1259381; calls by dose curve; further: nearly all actives have a fitted effect of over 15% in size)
Androgen receptor (Homo sapiens), sequence (P10275 whole entry, looked up): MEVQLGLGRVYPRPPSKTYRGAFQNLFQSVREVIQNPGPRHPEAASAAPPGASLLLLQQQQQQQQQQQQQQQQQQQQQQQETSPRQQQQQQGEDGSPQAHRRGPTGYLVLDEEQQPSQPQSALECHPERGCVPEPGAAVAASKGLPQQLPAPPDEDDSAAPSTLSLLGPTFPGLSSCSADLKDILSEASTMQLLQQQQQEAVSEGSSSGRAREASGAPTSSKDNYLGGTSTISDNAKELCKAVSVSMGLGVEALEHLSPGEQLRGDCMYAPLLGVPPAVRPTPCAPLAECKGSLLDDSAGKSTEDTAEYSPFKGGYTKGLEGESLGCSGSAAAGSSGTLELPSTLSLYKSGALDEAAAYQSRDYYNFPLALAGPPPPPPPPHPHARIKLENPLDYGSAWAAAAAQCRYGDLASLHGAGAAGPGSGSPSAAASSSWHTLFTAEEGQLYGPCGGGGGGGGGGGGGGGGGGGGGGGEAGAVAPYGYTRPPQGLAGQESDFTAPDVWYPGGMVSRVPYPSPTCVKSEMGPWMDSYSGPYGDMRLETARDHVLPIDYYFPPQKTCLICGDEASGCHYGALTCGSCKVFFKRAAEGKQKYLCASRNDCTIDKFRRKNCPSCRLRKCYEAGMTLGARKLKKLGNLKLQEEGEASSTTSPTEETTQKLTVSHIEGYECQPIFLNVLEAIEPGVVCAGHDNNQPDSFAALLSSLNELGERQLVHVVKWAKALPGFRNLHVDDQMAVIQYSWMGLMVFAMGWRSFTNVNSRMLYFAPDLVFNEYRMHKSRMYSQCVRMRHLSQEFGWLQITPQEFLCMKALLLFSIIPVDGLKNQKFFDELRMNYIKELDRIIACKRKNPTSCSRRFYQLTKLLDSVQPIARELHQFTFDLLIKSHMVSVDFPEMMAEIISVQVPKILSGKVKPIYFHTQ
Procedure, shortened: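 Agonist-mode confirmation screen: human MDA-kb2 cells stably expressing luciferase under an MMTV promoter bearing AR and GR response elements, co-treated with 3.0uM nilutamide (final). Luminescence measured after 16hr compound incubation.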

[6] = qHTS assay to identify small molecule antagonists of the estrogen receptor beta (ER-beta) signaling pathway - cell viability counter screen (AID 1259382); further: series mostly up to about 92 µM; nearly all actives have a fitted effect of over 55% in size
Procedure, shortened: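 Cytotoxicity counter screen multiplexed with the beta-lactamase antagonist assay: GripTite HEK293T ER-beta-bla cells were treated 16 hr with test chemicals in the presence of 1nM 17-beta-estradiol, and viability was measured by CellTiter-Glo.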

[7] = qHTS assay to identify small molecule agonists or antagonists of the thyroid stimulating hormone receptor (TSHR) signaling pathway - wild type cell line counter screen (AID 1259384; calls by dose curve)
Procedure, shortened: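 Wild-type HEK293 cells were plated 18 h at 37 C/5% CO2, pin-dosed with compound plus Ro20-1724 medium, held 30 min at room temperature, then given cAMP-d2 and anti-cAMP-cryptate; fluorescence was read after 1 h. Fifteen concentrations, triplicate.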

[8] = target: Thyrotropin receptor (Homo sapiens) (UniProt P16473); assay: qHTS assay to identify small molecule antagonists of the thyroid stimulating hormone receptor (TSHR) signaling pathway (AID 1259385; calls by dose curve; further: nearly all actives have a fitted effect of over 20% in size)
Thyrotropin receptor (Homo sapiens), sequence (P16473 whole entry, looked up): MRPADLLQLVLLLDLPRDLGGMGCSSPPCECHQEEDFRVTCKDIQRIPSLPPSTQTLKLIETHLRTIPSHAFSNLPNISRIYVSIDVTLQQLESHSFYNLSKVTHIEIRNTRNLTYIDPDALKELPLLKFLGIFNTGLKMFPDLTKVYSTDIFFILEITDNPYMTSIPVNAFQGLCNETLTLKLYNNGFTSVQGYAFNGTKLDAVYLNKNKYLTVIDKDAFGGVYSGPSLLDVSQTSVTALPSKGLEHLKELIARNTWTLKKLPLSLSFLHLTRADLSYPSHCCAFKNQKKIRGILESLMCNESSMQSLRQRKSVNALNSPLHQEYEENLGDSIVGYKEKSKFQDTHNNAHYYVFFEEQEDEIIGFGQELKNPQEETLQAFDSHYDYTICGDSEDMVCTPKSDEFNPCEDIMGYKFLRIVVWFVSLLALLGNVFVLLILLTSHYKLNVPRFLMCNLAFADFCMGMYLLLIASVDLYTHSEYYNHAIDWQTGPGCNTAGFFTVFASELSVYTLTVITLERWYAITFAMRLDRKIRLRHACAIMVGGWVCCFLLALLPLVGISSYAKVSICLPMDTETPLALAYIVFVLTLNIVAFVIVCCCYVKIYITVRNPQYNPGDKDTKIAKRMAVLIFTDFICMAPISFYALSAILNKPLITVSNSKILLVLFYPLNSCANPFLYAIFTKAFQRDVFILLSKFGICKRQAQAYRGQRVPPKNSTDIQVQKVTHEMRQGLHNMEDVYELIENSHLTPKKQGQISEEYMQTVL
Procedure, shortened: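 TSHR-HEK293 cells were plated and held 18 h at 37C/5% CO2, then given compound plus Ro20-1724 and stimulated with TSH at 1.5 ng/mL final. After 30 min at room temperature, cAMP was detected with cAMP-d2/anti-cAMP-cryptate (1 h) by fluorescence.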

[9] = qHTS assay to identify small molecule agonists of the estrogen receptor alpha (ER-alpha) signaling pathway in the presence of an antagonist - cell viability counter screen (AID 1259386);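 further: cells exposed to compounds for 22 h at 37 °C before the viability read; nearly all actives have a fitted effect of over 30% in size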; further: potency means the concentration at half of the fitted maximal effect
Procedure, shortened: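 Cytotoxicity was measured in parallel with the ERE-luciferase agonist screen, in the same wells. The cells were VM7Luc4E2, which endogenously express ER-alpha, and treatment was with compounds plus 10.0nM ICI-182,780 for 22hr.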

[10] = target: Progesterone receptor (Homo sapiens) (UniProt P06401); assay: qHTS assay to identify small molecule agonists of the progesterone receptor (PR) signaling pathway (AID 1346784; calls by dose curve; further: nearly all actives have a fitted effect of over 30% in size)
Progesterone receptor (Homo sapiens), sequence (P06401 whole entry, looked up): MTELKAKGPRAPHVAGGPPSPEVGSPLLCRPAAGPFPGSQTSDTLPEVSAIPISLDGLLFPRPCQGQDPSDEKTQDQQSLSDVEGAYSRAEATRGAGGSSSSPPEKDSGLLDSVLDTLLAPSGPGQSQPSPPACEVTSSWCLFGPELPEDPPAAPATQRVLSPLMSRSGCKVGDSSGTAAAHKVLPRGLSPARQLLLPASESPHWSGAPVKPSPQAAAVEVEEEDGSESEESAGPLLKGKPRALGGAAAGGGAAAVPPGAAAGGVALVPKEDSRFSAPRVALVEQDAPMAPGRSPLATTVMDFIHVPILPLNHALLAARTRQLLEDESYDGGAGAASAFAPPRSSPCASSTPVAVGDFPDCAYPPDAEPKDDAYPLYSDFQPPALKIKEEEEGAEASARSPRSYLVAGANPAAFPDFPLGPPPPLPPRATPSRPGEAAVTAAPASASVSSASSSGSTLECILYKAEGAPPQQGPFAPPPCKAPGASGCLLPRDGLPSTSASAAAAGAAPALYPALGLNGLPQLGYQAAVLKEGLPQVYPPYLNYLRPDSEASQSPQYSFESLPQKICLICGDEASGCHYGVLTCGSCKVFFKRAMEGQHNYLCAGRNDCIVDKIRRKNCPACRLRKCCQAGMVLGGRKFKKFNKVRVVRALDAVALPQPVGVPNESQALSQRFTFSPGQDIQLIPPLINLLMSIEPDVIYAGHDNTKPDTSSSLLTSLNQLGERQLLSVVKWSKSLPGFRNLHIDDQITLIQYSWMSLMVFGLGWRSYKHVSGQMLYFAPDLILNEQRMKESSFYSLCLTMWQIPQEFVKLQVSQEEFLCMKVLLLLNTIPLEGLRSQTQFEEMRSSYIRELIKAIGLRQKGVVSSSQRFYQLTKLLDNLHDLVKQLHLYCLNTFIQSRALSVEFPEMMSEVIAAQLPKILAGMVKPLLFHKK
Procedure, shortened: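 The screen uses PR-UAS-bla HEK 293T cells in charcoal-stripped serum (2%). Compounds are applied for 16 hr at 37C after a 6 hr pre-incubation, and reporter activity is detected with a FRET beta-lactamase substrate after 2 hr at room temperature.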

[11] = target: Progesterone receptor (Homo sapiens) (UniProt P06401); assay: qHTS assay to identify small molecule antagonists of the progesterone receptor (PR) signaling pathway (AID 1346795; active means well fitted inhibition curve with a large enough effect in the signal ratio in the repeat runs, not every such curve was filed as active; the % refers to the signal ratio; further: potency means the concentration at half of the fitted maximal effect)
Procedure, shortened: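 After 6 hr plating at 37C in 2% stripped-serum medium, PR-UAS-bla HEK293T cells got compounds, then 1 nM R5020. Sixteen hours later, LiveBLAzer substrate was applied for 2 hr at room temperature and fluorescence was recorded.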

[12] = qHTS assay to identify small molecule antagonists of the progesterone receptor (PR) signaling pathway - cell viability counter screen (AID 1346798); further: series mostly up to about 92 µM; nearly all actives have a fitted effect of over 50% in size
Procedure, shortened: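 Viability was determined by ATP-based luminescence (CellTiter-Glo) in PR-UAS-bla HEK293T cells cultured in 2% charcoal-stripped serum and incubated 16 hr with compounds under R5020 stimulation.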

[13] = qHTS assay to identify small molecule agonists of the progesterone receptor (PR) signaling pathway - cell viability counter screen (AID 1346799; calls by dose curve; further: nearly all actives have a fitted effect of over 45% in size)
Procedure, shortened: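 Viability was scored by ATP luminescence (CellTiter-Glo, 30 min, room temperature) in the same wells used for the reporter readout, after 16 hr compound exposure of PR-UAS-bla HEK293T cells.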

[14] = qHTS assay to identify small molecule antagonists of the TGF-beta/Smad signaling pathway - cell viability counter screen (AID 1346824); further: nearly all actives have a fitted effect of over 50% in size
Procedure, shortened: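 SBE-bla HEK 293T cells were plated overnight at 37 C, then given compounds in DMSO plus TGF-beta1 (added as 0.25 ng/mL solution) for 5 hr. After the bla read, CellTiter-Glo was added to the same wells and luminescence read after 30 min at room temperature.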

[15] = qHTS assay to identify small molecule agonists of the TGF-beta/Smad signaling pathway - cell viability counter screen (AID 1346829); further: top concentration of the series differs between compounds; nearly all actives have a fitted effect of over 45% in size
Procedure, shortened: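 Cytotoxicity counter screen: CellTiter-Glo luminescence (30 min, room temperature) measured in the SBE-bla HEK 293T reporter wells after 5 hr compound treatment at 37 C and the 2 hr substrate step.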

[16] = qHTS assay to identify small molecule agonists of the TGF-beta/Smad signaling pathway (AID 1346859; active means well fitted activation curve with a large enough effect in the signal ratio in the repeat runs, not every such curve was filed as active; the % refers to the signal ratio; further: series mostly up to about 77 µM)
Procedure, shortened: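 Dual-wavelength fluorescence (460/530 nm emission) quantified beta-lactamase expression under the Smad binding element in HEK 293T cells following 5 hr compound treatment at 37 C.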

[17] = target: Thyrotropin-releasing hormone receptor (Homo sapiens) (UniProt P34981); assay: qHTS assay to identify small molecule antagonists of the thyrotropin-releasing hormone receptor (TRHR) signaling pathway (AID 1346877; active means well fitted inhibition curve with a large enough effect in the repeat runs, not every such curve was filed as active; further: series mostly up to about 51 µM)
Thyrotropin-releasing hormone receptor (Homo sapiens), sequence (P34981 whole entry, looked up): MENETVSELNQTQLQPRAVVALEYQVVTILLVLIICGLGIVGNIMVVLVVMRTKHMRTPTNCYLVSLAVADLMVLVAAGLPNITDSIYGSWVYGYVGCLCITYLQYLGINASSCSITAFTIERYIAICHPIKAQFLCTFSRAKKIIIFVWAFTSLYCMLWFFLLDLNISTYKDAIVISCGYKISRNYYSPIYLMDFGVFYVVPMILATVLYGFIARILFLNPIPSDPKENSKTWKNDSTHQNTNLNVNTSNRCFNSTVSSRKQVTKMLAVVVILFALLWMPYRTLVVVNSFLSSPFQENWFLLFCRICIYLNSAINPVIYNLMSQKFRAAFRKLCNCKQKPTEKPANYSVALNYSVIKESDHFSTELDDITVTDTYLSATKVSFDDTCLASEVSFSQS
Procedure, shortened: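 Antagonism is measured as suppression of the calcium response to 1 nM TRH in TRHR-HEK293 cells that have been dye-loaded for 2 h at 37 °C after overnight plating. Each compound is tested at 15 concentrations in triplicate.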

[18] = target: Estrogen receptor beta (Homo sapiens) (UniProt Q92731); assay: qHTS assay to identify small molecule agonists of the estrogen receptor beta (ER-beta) signaling pathway (AID 1259377; active means well fitted activation curve with a large enough effect in the signal ratio in the repeat runs, not every such curve was filed as active; the % refers to the signal ratio)
Estrogen receptor beta (Homo sapiens), sequence (Q92731 whole entry, looked up): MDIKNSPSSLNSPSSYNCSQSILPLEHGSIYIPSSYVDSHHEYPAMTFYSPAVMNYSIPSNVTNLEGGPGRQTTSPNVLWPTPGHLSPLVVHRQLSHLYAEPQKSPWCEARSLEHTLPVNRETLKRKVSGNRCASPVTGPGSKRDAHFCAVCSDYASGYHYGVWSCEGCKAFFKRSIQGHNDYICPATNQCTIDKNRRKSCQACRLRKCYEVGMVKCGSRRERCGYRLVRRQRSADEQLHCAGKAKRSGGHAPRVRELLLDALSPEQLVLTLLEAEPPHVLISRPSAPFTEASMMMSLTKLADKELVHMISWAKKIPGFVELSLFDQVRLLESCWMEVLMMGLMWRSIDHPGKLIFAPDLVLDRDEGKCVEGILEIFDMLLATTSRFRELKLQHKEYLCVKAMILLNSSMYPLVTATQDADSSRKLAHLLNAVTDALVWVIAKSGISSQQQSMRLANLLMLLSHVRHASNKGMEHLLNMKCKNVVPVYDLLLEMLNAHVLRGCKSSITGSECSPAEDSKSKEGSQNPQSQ
Procedure, shortened: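 Measured by fluorescence intensity from a B/G FRET beta-lactamase substrate (2 h, room temperature) in ER-beta-UAS-bla HEK293T cells treated with DMSO-dissolved compounds for 16 hr at 37C and 5% CO2.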

[19] = target: Estrogen receptor beta (Homo sapiens) (UniProt Q92731); assay: qHTS assay to identify small molecule antagonists of the estrogen receptor beta (ER-beta) signaling pathway (AID 1259378; active means well fitted inhibition curve with a large enough effect in the signal ratio in the repeat runs, not every such curve was filed as active; the % refers to the signal ratio)
Procedure, shortened: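 ER-beta-UAS-bla HEK293T (GripTite) cells in 2% charcoal-stripped FBS medium were preincubated 6 hr at 37C, dosed with compound, then stimulated with 1 nM E2 (final) for 16 hr; beta-lactamase reporter read by B/G FRET fluorescence after 2 hr substrate loading.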

[20] = target: Estrogen receptor (Homo sapiens) (UniProt P03372); assay: qHTS assay to identify small molecule agonists of the estrogen receptor alpha (ER-alpha) signaling pathway in the presence of an antagonist (AID 1259383; calls by dose curve; further: top concentration of the series differs between compounds; nearly all actives have a fitted effect of over 15% in size)
Estrogen receptor (Homo sapiens), sequence (P03372 whole entry, looked up): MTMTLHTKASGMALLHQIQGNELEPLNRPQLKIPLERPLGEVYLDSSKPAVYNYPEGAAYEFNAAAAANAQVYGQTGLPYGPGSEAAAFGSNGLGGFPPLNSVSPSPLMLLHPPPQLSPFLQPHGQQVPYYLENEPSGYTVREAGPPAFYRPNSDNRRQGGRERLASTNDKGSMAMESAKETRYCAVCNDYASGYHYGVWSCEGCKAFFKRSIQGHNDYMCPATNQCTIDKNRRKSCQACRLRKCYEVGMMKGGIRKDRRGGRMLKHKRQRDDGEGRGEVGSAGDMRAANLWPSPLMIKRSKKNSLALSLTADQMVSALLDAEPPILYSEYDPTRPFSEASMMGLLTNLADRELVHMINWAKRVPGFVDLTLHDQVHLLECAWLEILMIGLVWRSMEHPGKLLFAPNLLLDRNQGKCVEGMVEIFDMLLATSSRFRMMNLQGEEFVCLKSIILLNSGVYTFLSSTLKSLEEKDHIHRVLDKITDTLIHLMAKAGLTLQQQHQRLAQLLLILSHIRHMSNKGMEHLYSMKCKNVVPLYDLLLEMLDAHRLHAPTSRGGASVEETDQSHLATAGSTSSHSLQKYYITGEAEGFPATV
Procedure, shortened: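 Agonist-mode confirmation in the presence of the ER antagonist ICI-182,780 at 10.0nM final. Breast-derived VM7Luc4E2 reporter cells were exposed to compounds for 22hr, and ERE-driven luciferase was quantified by luminescence.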

Structure (SMILES) | outcome [1] | Potency [2] | Potency [3] | Potency [4] | outcome [5] | outcome [6] | outcome [7] | outcome [8] | Potency [9] | Potency [10] | Potency [11] | Potency [12] | outcome [13] | Potency [14] | Potency [15] | outcome [16] | outcome [17] | Potency [18] | outcome [19] | outcome [20]
CC(C)CCCCCCOC(=O)c1ccccc1C(=O)OCCCCCCC(C)C | inactive | inactive | inactive | inactive | inactive | inactive | inactive | inactive | inactive | inactive | inactive | inactive | inactive | inactive | inactive | inactive | inactive | – | – | –
CSc1nnc(C(C)(C)C)c(=O)n1N | inactive | inactive | inactive | inactive | – | inactive | inactive | inactive | inactive | inactive | inactive | inactive | inactive | inactive | inactive | inactive | inactive | inactive | inactive | –
OC[C@@H](O)[C@H]1O[C@@H]2O[C@H](C(Cl)(Cl)Cl)O[C@@H]2[C@H]1O | inactive | inactive | inactive | inactive | – | inactive | inactive | inactive | inactive | inactive | inactive | inactive | inactive | inactive | inactive | inactive | inactive | inactive | inactive | –
CCSC(=O)N1CCCCCC1 | inactive | inactive | inactive | inactive | – | inactive | inactive | inactive | inactive | inactive | inactive | inactive | – | inactive | inactive | inactive | – | inactive | inactive | –
O=S(=O)(O)OOS(=O)(=O)O | inactive | inactive | inactive | inactive | – | inactive | – | – | inactive | inactive | inactive | inactive | inactive | inactive | inactive | inactive | inactive | inactive | inactive | –
Nc1ccc(N)cc1 | inactive | 54.7 µM (active) and 48.6 µM (active) and inactive | inactive | inactive | – | inactive | inactive | – | 54.7 µM (active) and 54.5 µM (active) | inactive | inactive | inactive | inactive | inactive | inactive | inactive | inactive | inactive | inactive | –
CCCCC(CC)C(=O)Cl (stereo unspecified) | inactive | inactive | inactive | inactive | – | inactive | inactive | inactive | inactive | inactive | inactive | inactive | inactive | inactive | inactive | inactive | inactive | inactive | inactive | –
CNCC(O)c1ccc(O)cc1 (stereo unspecified) | inactive | inactive | inactive | inactive | – | inactive | inactive | inactive | inactive | inactive | inactive | inactive | inactive | inactive | inactive | inactive | inactive | inactive | inactive | –
CCOC(=O)CC(SP(=O)(OC)OC)C(=O)OCC (stereo unspecified) | inactive | inactive | inactive | inactive | – | inactive | inactive | inactive | inactive | inactive | inactive | inactive | inactive | inactive | inactive | inactive | inactive | inactive | inactive | –
Cc1cccc(C)c1N | inactive | inactive | inactive | inactive | – | inactive | inactive | inactive | inactive | inactive | inactive | inactive | inactive | inactive | inactive | inactive | inactive | inactive | inactive | –
C=CC#N | inactive | inactive | inactive | inactive | – | inactive | inactive | inactive | inactive | inactive | inactive | inactive | inactive | inactive | inactive | inactive | inactive | inactive | inactive | –
N#Cc1cccc(C#N)c1 | inactive | inactive | inactive | inactive | – | inactive | inactive | inactive | inactive | inactive | inactive | inactive | inactive | inactive | inactive | inactive | inactive | inactive | inactive | –
COP(=S)(OC)Oc1ccc(SC)c(C)c1 | inactive | inactive | inactive | inactive | – | inactive | – | – | inactive | inactive | 13.5 µM (active) | inactive | inactive | inactive | inactive | inactive | inactive | inactive | inactive | –
FC(F)(F)c1ccc(Cl)cc1 | inactive | inactive | inactive | inactive | – | inactive | inactive | inactive | inactive | inactive | inactive | inactive | inactive | inactive | inactive | inactive | inactive | inactive | inactive | –
CN(C)C(=O)C(c1ccccc1)c1ccccc1 | inactive | inactive | inactive | inactive | – | inactive | – | – | inactive | inactive | inactive | inactive | inactive | inactive | inactive | inactive | inactive | inactive | inactive | –
Oc1c(Br)cc(Br)cc1Br | inactive | inactive | inactive | 21.7 µM (active) and inactive | – | inactive | inactive | inactive | inactive | inactive | – | inactive | – | inactive | inactive | inactive | inactive | inactive | – | inactive
Cc1cc(Cl)ccc1OC(C)C(=O)O (stereo unspecified) | inactive | inactive | inactive | inactive | – | inactive | – | – | inactive | inactive | inactive | inactive | inactive | inactive | inactive | inactive | – | inactive | inactive | –
